According to ChEMBL document CHEMBL4513216, “Probing the Open Global Health Chemical Diversity Library for Multistage-Active Starting Points for Next-Generation Antimalarials” (ACS Infect Dis, 2020):
In all, about 69,000 compounds went through this assay and about 8,600 (12%) showed an effect of 50% or more. This is one part of a sample in which strong results are shown more often than they occur.

test system: Plasmodium berghei; test: Screen against P. berghei liver stage (PbLuc), transformed with Luciferase, at 10uM; assay type: functional, HepG2; details: tested at 10 uM

First: COc1cccn(CC(=O)N2CCCC3(CCCCC3)C2)c1=O
Second: Cc1cc(C)c(C(=O)N2CCCC(O)(CN3CCCC3)C2)cc1C (stereo not given)
The INHIBITION of the first is lower: -17.7% for the first, 34.9% for the second.

First: CCN(CC(=O)NC)C(=O)c1sc(Cc2ccccc2)nc1C
Second: Cc1nc(Cc2ccccc2)nc2sc(C(=O)O)c(C)c12
The INHIBITION of the first is lower: -16% for the first, 53.1% for the second.

Compared with `Cc1c(C(=O)O)sc2nc(Cc3ccccc3)nc(N)c12`, `CSC1=Nc2c(cnn2-c2ccccc2)C2=NCCCN12` is higher in INHIBITION: -2.27% for the first, 73.9% for the second.

Compared with `COc1cc2nc(C)n(CC(=O)NCCN(C)C)c(=O)c2cc1OC`, `CCOC(=O)CNC(=O)Cn1c(-c2ccoc2)nc(C)c1C` is higher in INHIBITION: 2.55% for the first, 8.52% for the second.

Compared with `COc1cc(CN2CCCC[C@]3(C)NC(=O)CC[C@H]23)ccc1F`, `CCc1ccc(CN2CCC3(CC2)NC(=O)CC3c2ccncc2)o1` (stereo not given) is lower in INHIBITION: 23.9% for the first, 21.6% for the second.

First: CCOCC1CN(Cc2ccoc2)Cc2nn(CC3CC3)cc21 (stereo not given)
Second: CCn1cc2c(n1)CN(Cc1ccoc1)CC2COCC1CC1 (stereo not given)
The INHIBITION of the first is lower: -19.4% for the first, 9.54% for the second.

Going from `CCOCC1CN(Cc2cnn(C)c2)Cc2c1cnn2CC` (stereo not given) to `CCOCC1CN(Cc2cnn(C)c2)Cc2cnn(C)c21` (stereo not given), the INHIBITION falls from 53.2% to 35.7%.

Compared with `CCn1cc2c(n1)CN(Cc1ccc(C)o1)CC2COCC1CC1` (stereo not given), `CCn1cc2c(n1)CN(Cc1ccc(F)cc1)CC2COCC1CC1` (stereo not given) is higher in INHIBITION: 63.7% for the first, 70.7% for the second.

First: CCOCC1CN(Cc2cnn(C)c2)Cc2ncn(C)c21 (stereo not given)
Second: CCOCC1CN(Cc2cnn(C)c2)Cc2nn(C)cc21 (stereo not given)
The INHIBITION of the first is higher: 36.9% for the first, 18.2% for the second.

Compared with `CCOCC1CN(Cc2ccc(OC)cc2)Cc2nn(CC3CC3)cc21` (stereo not given), `CCOCC1CN(Cc2ccc(F)cc2)Cc2nn(CC3CC3)cc21` (stereo not given) is lower in INHIBITION: 33% for the first, 5.96% for the second.

Going from `CCOCC1CN(Cc2cnn(C)c2)Cc2nn(CC3CC3)cc21` (stereo not given) to `CCn1cc2c(n1)CN(Cc1cnn(C)c1)CC2COCC1CC1` (stereo not given), the INHIBITION falls from 67.2% to 63.7%.

Going from `CCOCC1CN(Cc2cnn(C)c2)Cc2ncn(CC3CC3)c21` (stereo not given) to `Cn1cc(CN2Cc3cn(C)nc3C(COCC3CC3)C2)cn1` (stereo not given), the INHIBITION rises from 33% to 34.6%.

First: O=C(c1cc(=O)[nH]c(=O)[nH]1)N1CCCC(CO)(CC2CC2)C1 (stereo not given)
Second: CCc1cc(=O)[nH]c2nnc(SCC(=O)N3CCC(C)CC3)n12
The INHIBITION of the first is higher: 47.6% for the first, 14.4% for the second.

Compared with `CN(Cc1ccccc1)C1COC2(CCN(Cc3nccs3)CC2)C1` (stereo not given), `c1ccc(NC[C@@H]2CCC[C@@H]3CN(Cc4nccs4)C[C@@H]32)nc1` is higher in INHIBITION: 37% for the first, 51.2% for the second.

Going from `O=C(Cc1ccc(F)cc1)NCCNc1cc(N2CCCC2)ncn1` to `O=C(NC1CC1)c1cc(NC(=O)N2CCCC2)ccc1Cl`, the INHIBITION rises from 31.7% to 31.9%.

Going from `CCN(CC)C1COc2c(cc(Br)c(C)c2Br)C1=O` (stereo not given) to `CCc1cc(N[C@@H](CO)C(N)=O)n2nc(C)c(C)c2n1`, the INHIBITION rises from 5.56% to 54.4%.

Compared with `CC(C)c1noc(CCNC(=O)NCC2Cc3ccccc3O2)n1` (stereo not given), `Cc1nc2ccccc2n1Cc1cc(C(=O)N(C)C2CCOCC2)no1` is higher in INHIBITION: -34.8% for the first, 37.3% for the second.

Going from `Cc1nc(N(C)C)nc(C)c1NS(=O)(=O)c1ccc(F)cc1F` to `Cc1nc(-c2ccoc2)n(CC(=O)N(C)CC(C)C)c1C`, the INHIBITION rises from -7.81% to 50%.

Compared with `CS(=O)(=O)NCC1CCCN(C(=O)Nc2ccccc2F)C1` (stereo not given), `CS(=O)(=O)NC1CCCN(C(=O)c2cccnc2)C1` (stereo not given) is lower in INHIBITION: 4.1% for the first, -16% for the second.

Compared with `COc1cnc(CSc2nnc(C)s2)cc1OCC(=O)NC(C)(C)C`, `CCc1cc(N[C@@H](CC(C)C)C(N)=O)n2nc(C)c(C)c2n1` is higher in INHIBITION: -3.11% for the first, 47.7% for the second.

First: CN(C)S(=O)(=O)N1CCC[C@]2(C[C@@H](Oc3ccccn3)CO2)C1
Second: CCO[C@@H]1CO[C@@]2(CCCN(S(=O)(=O)c3cccnc3)C2)C1
The INHIBITION of the first is lower: -21.3% for the first, 30.7% for the second.

Going from `O=C1CCC2(CCC(NC3CCOCC3)CC2)N1Cc1ccccc1` (stereo not given) to `c1ccc(NC[C@@H]2CCC[C@@H]3CN(Cc4cccnc4)C[C@@H]32)nc1`, the INHIBITION rises from -47.9% to 32.2%.

Compared with `CCn1cc2c(n1)CN(Cc1ccncc1)CC2COCC1CC1` (stereo not given), `O=c1ccc2c([nH]1)CCC(NCc1ccncc1)C2` (stereo not given) is lower in INHIBITION: 40.9% for the first, 11.5% for the second.

Going from `Cc1nc(-c2ccoc2)n(CC(=O)NCC(C)C)c1C` to `CCc1cc(N[C@H](C(N)=O)C(C)C)n2nc(C)c(C)c2n1`, the INHIBITION rises from -8.28% to 16.3%.

Going from `Cc1cccc(C)c1Nc1noc2c1CN(C(=O)c1cn(C)cn1)CC2` to `Cc1nc2ccccc2n1Cc1cc(C(=O)N2C[C@@H](C)O[C@@H](C)C2)no1`, the INHIBITION rises from 25.4% to 74%.

First: O=C(NC1CC1)c1cc(NC(=O)N2CCSCC2)ccc1Cl
Second: O=C(NC1CC1)c1cc(NC(=O)N2CCOCC2)ccc1Cl
The INHIBITION of the first is lower: 57.6% for the first, 68.3% for the second.

Compared with `O=C(Nc1ccc(CCN2CCSCC2)cc1)NC1CC1`, `O=C(NC1CC1)c1cc(NC(=O)N2CCCC(O)C2)ccc1Cl` (stereo not given) is higher in INHIBITION: 1.79% for the first, 28.5% for the second.

Compared with `Cn1c(=O)oc2ccc(NC(=O)N3CCSCC3)cc21`, `Cn1c(=O)oc2ccc(NC(=O)N3CCOCC3)cc21` is higher in INHIBITION: 24.7% for the first, 53.9% for the second.

Compared with `Cn1c(=O)oc2ccc(NC(=O)N3CCc4ccccc4C3)cc21`, `Cc1cccc(N2CCCN=C2NC(=O)c2cccc(Cl)c2)c1` is lower in INHIBITION: -3.43% for the first, -25.5% for the second.

Compared with `CC1CN(C(=O)Nc2ccc(Cl)c(C(=O)NC3CC3)c2)CC(C)(C)O1` (stereo not given), `CC(=O)NCc1ccc(C(=O)NC2CCc3nc(C)cn3C2)o1` (stereo not given) is lower in INHIBITION: 31.9% for the first, 17.945% for the second.

Compared with `O=C(C1CCCO1)N1CCC(O)(Cn2ccc3ccncc32)CC1` (stereo not given), `Cn1cc(CN2CCCC23CCN(C(=O)c2ccccn2)CC3)cn1` is higher in INHIBITION: -45.4% for the first, -17.1% for the second.

First: Cc1cc(C)c2cc(CNCCCN3CCOCC3)c(=O)[nH]c2c1
Second: Cc1cc(C)cc(CN2C[C@H]3COC[C@H](N4CCN(C)CC4)[C@H]3C2)c1
The INHIBITION of the first is lower: 3.91% for the first, 47.4% for the second.

Compared with `CN(C)C[C@@H]1CCC[C@@H]2CN(c3nccc(C(F)(F)F)n3)C[C@@H]21`, `Cn1cc(CN2C[C@H]3CCC[C@@H](CNc4nccn4C)[C@H]3C2)cn1` is higher in INHIBITION: -3.58% for the first, 23.1% for the second.

First: C[C@@H]1CN(C(=O)c2cc(Cn3cnc4ccccc43)on2)C[C@H](C)O1
Second: CC(C)(C)C(=O)N1CCCc2c(cnn2-c2ccccc2)C1
The INHIBITION of the first is higher: 30.5% for the first, -43.9% for the second.

First: CN(C)C(=O)CN1CCOCC2(C1)CN(c1ncc(F)cn1)CCO2 (stereo not given)
Second: O=C(C[C@@H]1COC[C@H]2CN(Cc3cccnc3)C[C@@H]12)N1CCOCC1
The INHIBITION of the first is lower: 10.6% for the first, 19.5% for the second.

Going from `Cn1ccnc1NC[C@@H]1CCC[C@@H]2CN(CC3CC3)C[C@@H]21` to `Cn1ccnc1NC[C@@H]1CCC[C@@H]2CN(Cc3nccs3)C[C@@H]21`, the INHIBITION falls from 76.3% to 29%.

First: Cn1cc(CN2C[C@H]3CCC[C@@H](CNc4ncccn4)[C@H]3C2)cn1
Second: c1cnc(NC[C@@H]2CCC[C@@H]3CN(Cc4cc[nH]n4)C[C@@H]32)nc1
The INHIBITION of the first is higher: 31.2% for the first, 1.81% for the second.

First: c1ccc(NC[C@@H]2CCC[C@@H]3CN(Cc4csnn4)C[C@@H]32)nc1
Second: COCCN1C[C@H]2CCC[C@@H](CNc3ncccn3)[C@H]2C1
The INHIBITION of the first is lower: 15.9% for the first, 77.4% for the second.

First: COCCN(CC(C)C)C(=O)c1cccc(Nc2cnccn2)c1
Second: COC(=O)c1cccc(NCC(=O)NC(N)=O)c1
The INHIBITION of the first is higher: 46.6% for the first, -5.92% for the second.

Going from `CSC1=Nc2c(cnn2-c2ccc(C)cc2)C2=NCCCN12` to `CSC1=Nc2c(cnn2-c2ccc(Cl)cc2)C2=NCCCN12`, the INHIBITION falls from 69.8% to 64.8%.

Going from `CSC1=Nc2c(cnn2-c2cccc(Cl)c2)C2=NCCCN12` to `CCSC1=Nc2c(cnn2-c2ccc(Cl)cc2)C2=NCCCN12`, the INHIBITION falls from 79.7% to -37.1%.

Going from `O=C(NC1=NCCCN1c1ccc(Cl)cc1)c1cccc(Cl)c1` to `CC(=O)c1nn(-c2cccc(Cl)c2)c(C)c1C(C)=O`, the INHIBITION falls from 15.1% to 12.3%.

First: CN(Cc1cccc2cnccc12)C(=O)CCc1n[nH]c2c1CCCC2
Second: Cc1ccc(NC(=O)CCc2cnn(C)c2)cc1F
The INHIBITION of the first is higher: 34.9% for the first, 22.3% for the second.

Going from `Cc1cccc(C2(C(=O)NCC3CCN(CC(F)(F)F)C3)CCC2)c1` (stereo not given) to `COc1ccc(CN2C[C@@H]3COC[C@@H](CC(=O)N4CCCC4)[C@@H]3C2)cc1`, the INHIBITION falls from 5.03% to -26.5%.

Going from `CC(O)CN1CCC(CN(C)CCC(=O)NC2CCCCC2)CC1` (stereo not given) to `CC(C)CO[C@@H]1CC[C@H]2[C@H]1OCCN2S(=O)(=O)C1CC1`, the INHIBITION rises from 19.7% to 28.3%.

Going from `Cc1ccc(CN(Cc2ccncc2)C2CC(C)(C)NC(C)(C)C2)o1` to `Cc1ccc(CN(Cc2ncc[nH]2)C2CC(C)(C)NC(C)(C)C2)o1`, the INHIBITION rises from 7.05% to 91.6%.

Compared with `Cc1cccc(CN(Cc2ccc(C)o2)C2CC(C)(C)NC(C)(C)C2)n1`, `Cc1ccc(CN(Cc2c[nH]cn2)C2CC(C)(C)NC(C)(C)C2)o1` is lower in INHIBITION: 53.5% for the first, 19.3% for the second.

Compared with `Cc1ccc(CN(Cc2[nH]cnc2C)C2CC(C)(C)NC(C)(C)C2)o1`, `CC1(C)CC(N(Cc2ccccc2)Cc2ncc[nH]2)CC(C)(C)N1` is lower in INHIBITION: 38.2% for the first, 10.26% for the second.

Going from `Cc1cncnc1C1CCN(CCO)CC1` to `CN1CCN([C@H]2COC[C@@H]3CN(Cc4cccnc4)C[C@@H]32)CC1`, the INHIBITION rises from -20.6% to 57.9%.

First: COc1ccc(CN2C[C@@H]3COC[C@H](N4CCN(C)CC4)[C@@H]3C2)cc1
Second: COc1ccc(CN2C[C@@H]3COC[C@@H](N4CCN(C)CC4)[C@@H]3C2)cc1
The INHIBITION of the first is lower: 40.4% for the first, 68.4% for the second.
